Screening results from PubChem.
The list is not random: actives were taken first. Their share in the collection is about 10%.
PNC inhibitor: High Content Assay for Compounds that inhibit the Assembly of the Perinucleolar Compartment. PC3M PTB-GFP, PNC prevalence imaging, 16 h; stronger effect = lower value. activity change (PNC), negative = inhibition, % at 10 µM. actives 3.1% (n = 140,000). AID 2417, 2010;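 active = readout at or below -70, meaning at least 70% loss of cells showing the perinucleolar compartment, a nuclear body marking cancer cells; inconclusive = readout between -30 and a set limit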;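 note: plate controls were DMSO wells for no effect and camptothecin positive control wells for full effect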
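Read-out is percentage of cells bearing a perinucleolar compartment, from automated 20x imaging of fixed, Hoechst-stained PC3M PTB-GFP cells. Cells were seeded 4 h, then exposed 16 h to compound (23 nl of library stock) in duplicate plates.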
GLA inh pH 4.5: qHTS Assay for Inhibitors of Human alpha-Galactosidase at pH 4.5. Alpha-galactosidase A (Homo sapiens), P06280. 230,000 tested, under 10 active. purified enzyme, 4-MU-alpha-Gal fluorescence, pH 4.5. activity change, negative = inhibition, % at 105 µM;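 note: 0% = full activity with enzyme and -100% = basal without enzyme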
Target sequence (P06280 whole entry, looked up): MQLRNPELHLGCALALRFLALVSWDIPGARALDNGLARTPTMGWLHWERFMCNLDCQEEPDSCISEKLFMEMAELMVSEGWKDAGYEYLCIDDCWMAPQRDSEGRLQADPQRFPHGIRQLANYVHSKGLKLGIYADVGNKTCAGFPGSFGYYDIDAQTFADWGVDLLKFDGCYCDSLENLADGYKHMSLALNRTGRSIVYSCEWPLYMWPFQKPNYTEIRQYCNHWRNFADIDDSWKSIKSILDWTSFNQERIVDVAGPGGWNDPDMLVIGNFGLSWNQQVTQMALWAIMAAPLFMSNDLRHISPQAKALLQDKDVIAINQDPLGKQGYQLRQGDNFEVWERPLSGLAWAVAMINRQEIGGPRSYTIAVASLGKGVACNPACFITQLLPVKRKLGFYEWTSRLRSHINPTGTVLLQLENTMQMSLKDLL
ALDH1A1 block: qHTS Assay for Inhibitors of Aldehyde Dehydrogenase 1 (ALDH1A1) | Aldehyde dehydrogenase 1A1 (Homo sapiens), P00352 | Purified ALDH1A1, NADH fluorescence, propionaldehyde substrate | Potency, µM (highest dose often 75.3 µM), without a hit: at the highest dose activity, negative = inhibition, most hits filed as inhibitors | actives 7.3% (n = 220,000) | AID 1030, 2008; active = well fitted inhibition curve with a large enough effect, not every such curve was filed as active; inconclusive = small, poorly fitted or top-dose-only effect, or another doubt; inactive = no such curve, though single readings can be large or run the other way;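 note: potency is the fitted concentration of half-maximal effect; plate controls were no enzyme wells and a reference inhibitor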
GLA spleen mod: qHTS Assay for Inhibitors and Activators of Human alpha-Galactosidase From Spleen Homogenate. human spleen homogenate, 4MU-alpha-Gal fluorescence, 40 min. Potency, µM (doses to about 80 µM), for the others: at the highest dose activity change, negative = inhibition, most hits filed as inhibitors. actives 0.008% (n = 240,000). AID 2107, 2009;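 note: potency is the fitted concentration of half-maximal effect; 0% = enzyme with vehicle and -100% = no enzyme basal signal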
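Inhibition or activation of alpha-galactosidase in human spleen homogenate is scored by 4-MU fluorescence after 40 min at 37C, pH 5.0, with 1 mM substrate. AC50s come from concentration-response fitted to the Hill equation.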
ALOX12 inhib: qHTS Assay for Inhibitors of 12-hLO (12-human lipoxygenase); purified 12-hLO, xylenol orange hydroperoxide absorbance; actives 0.12% (n = 150,000); Potency, µM (doses to about 57.1 µM), without a hit: top-dose activity change, negative = inhibition, actives largely listed as inhibitors; note: potency is the fitted concentration of half-maximal effect; nearly all actives have a fitted effect of over 55% in size
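150 nM 12hLO, 25 mM Hepes pH 7.0 + 0.01% Triton X-100; cpd preinc 15 min RT; 40 uM arachidonic acid, 30 min RT; Fe-XO 30 min; A573/A405 ratio as read-out.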
HPGD inh: qHTS Assay for Inhibitors of HPGD (15-Hydroxyprostaglandin Dehydrogenase). actives 4.3% (n = 150,000). Potency, µM, for the others: at the top dose activity change, negative = inhibition, most hits filed as inhibitors. AID 894, 2007. purified HPGD, NADH fluorescence kinetic, PGE2 substrate. 15-hydroxyprostaglandin dehydrogenase [NAD(+)] (Homo sapiens), P15428; active = well fitted inhibition curve with a large enough effect, not every such curve was filed as active; inconclusive = small, poorly fitted or top-dose-only effect, or another doubt; inactive = no such curve, though single readings can be large or run the other way; note: potency is the fitted concentration of half-maximal effect
Target sequence (P15428 whole entry, looked up): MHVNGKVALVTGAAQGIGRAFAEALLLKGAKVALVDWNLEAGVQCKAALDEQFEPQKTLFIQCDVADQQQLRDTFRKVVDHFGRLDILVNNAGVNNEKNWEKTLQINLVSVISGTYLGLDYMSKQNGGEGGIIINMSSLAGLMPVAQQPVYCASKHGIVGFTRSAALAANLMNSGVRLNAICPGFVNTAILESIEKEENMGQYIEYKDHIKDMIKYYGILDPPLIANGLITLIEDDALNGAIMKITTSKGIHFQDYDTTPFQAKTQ
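NADH formation kinetics: reaction with 30 uM PGE2 and 1 mM NAD+ (final), 20 nM enzyme, Tris-HCl pH 8 with Tween 20, after 15 min compound preincubation at room temperature. Fluorescence change, last versus first of five reads.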
The depositor's hits bear a star; ! = a repeat was not active; [ ] = another dose, or the depositor's remark. Unless noted, calls come from the whole dose curve; as a rule, active = well fitted curve in the direction sought with a large enough effect; inconclusive = small, poorly fitted or top-dose-only effect, or another doubt; inactive = no such curve, though single readings can be large; an effect the other way counts as inactive or inconclusive. Unless noted, % is set by controls: 0 for no effect and ±100 for the full control effect.

How did CCc1ccc(C2C(C#N)=C(N)SC(N)=C2C#N)cc1 do in these assays?
PNC inhibitor: inconclusive; GLA inh pH 4.5: -11; ALDH1A1 block: 11µM*; GLA spleen mod: -21%; ALOX12 inhib: inconclusive; HPGD inh: 35µM*

Results for O=S(=O)(c1c(Cl)sc(Cl)c1Br)N1CCCC1 ?
GLA inh pH 4.5: -4; ALDH1A1 block: 14µM*; GLA spleen mod: -8%

What do the screens show for `O=[N+]([O-])c1ccc(Cl)c(/C=N/n2c(C3CCCCC3)n[nH]c2=S)c1`?
PNC inhibitor: -19; GLA inh pH 4.5: 4; ALDH1A1 block: inconclusive; GLA spleen mod: -5%; ALOX12 inhib: 3%; HPGD inh: 0.63µM*

How did COc1ccc(CCNC(=O)CNC(=O)Cn2ccc3ccccc3c2=O)cc1OC do in these assays?
GLA inh pH 4.5: 2; GLA spleen mod: 7%

How did CN1CCN(c2ccccc2NC(=O)c2cc3ccccc3o2)CC1 do in these assays?
PNC inhibitor: 64; GLA inh pH 4.5: -10; ALDH1A1 block: 7%; GLA spleen mod: 0%; ALOX12 inhib: 10%; HPGD inh: -9%

How did Cc1cc(C)c2[nH]c(=O)c(CN(Cc3ccco3)C(=O)c3cccs3)cc2c1 do in these assays?
PNC inhibitor: -20; GLA inh pH 4.5: -30; ALDH1A1 block: 18µM*; GLA spleen mod: 9%; ALOX12 inhib: -1%; HPGD inh: inconclusive

Results for CC(=O)N/C(=C\c1ccc(F)cc1)C(=O)N(C)C ?
PNC inhibitor: -3; GLA inh pH 4.5: -2; ALDH1A1 block: 16%; GLA spleen mod: -1%; ALOX12 inhib: 1%; HPGD inh: 0%

Results for CC1(C)c2ccccc2-n2c1cc1oc(=O)cc(O)c1c2=O ?
GLA inh pH 4.5: 0; GLA spleen mod: -2%

What do the screens show for `Cc1ccc(C(C[N+](=O)[O-])c2c(C)[nH]n(-c3ccccc3)c2=O)cc1` (stereo not given)?
PNC inhibitor: 7; GLA inh pH 4.5: 6; ALDH1A1 block: inconclusive; GLA spleen mod: -1%; ALOX12 inhib: -6%; HPGD inh: -21%

How did COc1ccc([N+](=O)[O-])cc1NC(=O)C(C)OC(=O)/C=C/c1ccco1 (stereo not given) do in these assays?
PNC inhibitor: 72; GLA inh pH 4.5: -8; ALDH1A1 block: inconclusive; GLA spleen mod: -3%; ALOX12 inhib: -3%; HPGD inh: 28µM*

What do the screens show for `CCOc1ccc2cc(C3CC(c4ccco4)=NN3S(C)(=O)=O)c(=O)[nH]c2c1` (stereo not given)?
GLA inh pH 4.5: -3; GLA spleen mod: -3%

What do the screens show for `O=C(Nc1ccc(S(=O)(=O)Nc2nccs2)cc1)c1cccc(N2C(=O)c3ccccc3C2=O)c1`?
GLA inh pH 4.5: 3; ALDH1A1 block: 7.1µM*; GLA spleen mod: -3%

How did COc1ccc(C2=CSC3=C(C(=O)c4cccc(S(=O)(=O)N(C)C)c4)CCN23)cc1 do in these assays?
PNC inhibitor: inconclusive; GLA inh pH 4.5: -2; ALDH1A1 block: 2µM*; GLA spleen mod: 3%; ALOX12 inhib: -12%; HPGD inh: -17%

Results for CC(C)(C)c1ccc(-c2nnc(SCC(=O)c3ccc4c(c3)OCCO4)o2)cc1 ?
PNC inhibitor: 0; GLA inh pH 4.5: -1; ALDH1A1 block: inconclusive; GLA spleen mod: 1%; ALOX12 inhib: -1%; HPGD inh: -17%

How did O=C(Nc1ccc([N+](=O)[O-])cc1)c1ccccc1F do in these assays?
GLA inh pH 4.5: 5; ALDH1A1 block: -14%; GLA spleen mod: 3%

How did CCOC(=O)c1c(-c2ccc(C)o2)csc1NC(=O)CSc1nnc(C)s1 do in these assays?
PNC inhibitor: inconclusive; GLA inh pH 4.5: -13; ALDH1A1 block: inconclusive; GLA spleen mod: 1%; ALOX12 inhib: -15%; HPGD inh: inconclusive

What do the screens show for `Cc1cc(-c2n[nH]c(=S)n2/N=C/c2cccc([N+](=O)[O-])c2)n[nH]1`?
PNC inhibitor: 5; GLA inh pH 4.5: 4; ALDH1A1 block: inconclusive; GLA spleen mod: -3%; ALOX12 inhib: 1%; HPGD inh: inconclusive

How did O=C(CCN1CCN(c2ccc(F)cc2)CC1)Nc1ccc(F)cc1 do in these assays?
PNC inhibitor: -17; GLA inh pH 4.5: 4; ALDH1A1 block: -5%; GLA spleen mod: 1%; ALOX12 inhib: 0%; HPGD inh: -5%

Results for O=C(CCCSc1nc(-c2ccco2)cc(C(F)(F)F)n1)NCC1CCCO1 (stereo not given) ?
PNC inhibitor: 21; GLA inh pH 4.5: 0; ALDH1A1 block: inconclusive; GLA spleen mod: -4%; ALOX12 inhib: 6%; HPGD inh: 7.9µM*

How did O=C(Nc1cnccn1)Nc1cccc(Cl)c1Cl do in these assays?
GLA inh pH 4.5: 3; ALDH1A1 block: 1%; GLA spleen mod: 6%

What do the screens show for `c1ccc(-c2csc3nnc(SCc4ccc5c(c4)OCO5)n23)cc1`?
PNC inhibitor: 21; GLA inh pH 4.5: 2; ALDH1A1 block: inconclusive; GLA spleen mod: 6%; ALOX12 inhib: -14%; HPGD inh: 22µM*

Results for O=C(Cn1nc(-c2ccc(F)cc2)ccc1=O)Nc1ccc(C(=O)NC2CC2)cc1 ?
PNC inhibitor: 37; GLA inh pH 4.5: 5; ALDH1A1 block: 5%; GLA spleen mod: 6%; ALOX12 inhib: 3%; HPGD inh: 28µM*

What do the screens show for `COc1ccc(Oc2ncc3nc(-c4ccc(Cl)cc4)c(=O)n(C)c3n2)cc1`?
ALDH1A1 block: -4%; GLA spleen mod: 8%; ALOX12 inhib: 6%; HPGD inh: -7%

What do the screens show for `O=C(NCc1ccco1)c1nc2c(nnn2Cc2cccc(Cl)c2)c(=O)[nH]1`?
PNC inhibitor: 57; GLA inh pH 4.5: 5; ALDH1A1 block: 28µM*; GLA spleen mod: -18%; ALOX12 inhib: -1%; HPGD inh: 0.35µM*

How did COC(=O)C1=C(C(=O)OC)[C@@H]2Nc3ccccc3[C@@]23C[C@@H](C(=O)OC)N(S(=O)(=O)c2cccs2)C3=N1 do in these assays?
GLA inh pH 4.5: 5; ALDH1A1 block: 17%[13.5 µM]; GLA spleen mod: -1%[17.5 µM]; ALOX12 inhib: 0%[11.4 µM]; HPGD inh: 1%

How did O=C(NC1CCCCC1)c1cccs1 do in these assays?
PNC inhibitor: -3; GLA inh pH 4.5: 3; ALDH1A1 block: -12%; GLA spleen mod: 28%; ALOX12 inhib: 7%; HPGD inh: 32µM*

Results for CC1=C(\C=C/C(C)=C/C=C\C(C)=C\C(=O)O)C(C)(C)CCC1 ?
GLA inh pH 4.5: -7; ALDH1A1 block: 35µM*!; GLA spleen mod: -1%; ALOX12 inhib: -11%; HPGD inh: -7%

Results for CC(C)(C)c1[nH]c2ccccc2c1/C=N/O ?
PNC inhibitor: 7; GLA inh pH 4.5: -8; ALDH1A1 block: 10%; GLA spleen mod: -3%; ALOX12 inhib: -10%; HPGD inh: 2µM*
